Data from PubChem BioAssay (NCATS).
Unmarked numbers belong to inactive results. Inconclusive results are not listed. Activity calls are given as the source filed them. Unless noted, the call rests on the fitted dose curve; in most records, active means well fitted curve in either direction with a large enough effect (not every such curve was filed as active); inconclusive means small, poorly fitted or top-dose-only effect, or another doubt; inactive means flat fitted curve, though single readings scatter.

Experiments:
[1] = AP1 Signaling Pathway (AID 357); conditions: ME-180 AP-1-bla reporter, EGF-induced, beta-lactamase ratio, 5 h; further: on the % scale 0 is the no-effect control and ±100 the full control effect
How it was run: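 In this screen, ME-180 cells in Opti-MEM with 0.5% dialyzed FBS received EC50 EGF and compound titrations for 5 h. AP-1 reporter beta-lactamase was detected via CCF4 ratio, giving AC50 for positive and negative modulators.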

[2] = target: Cytochrome P450 1A2 (Homo sapiens) (UniProt P05177); experiment: p450-cyp1a2 (AID 410; calls by dose curve; further: potency means the concentration at half of the fitted maximal effect;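 on activity change, negative = inhibition: -100% = full effect of reference inhibitor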); conditions: recombinant CYP1A2, luciferin-ME demethylation, luminescence; series mostly up to 25.6 µM
Chain of Cytochrome P450 1A2 (Homo sapiens) (P05177 whole entry, looked up): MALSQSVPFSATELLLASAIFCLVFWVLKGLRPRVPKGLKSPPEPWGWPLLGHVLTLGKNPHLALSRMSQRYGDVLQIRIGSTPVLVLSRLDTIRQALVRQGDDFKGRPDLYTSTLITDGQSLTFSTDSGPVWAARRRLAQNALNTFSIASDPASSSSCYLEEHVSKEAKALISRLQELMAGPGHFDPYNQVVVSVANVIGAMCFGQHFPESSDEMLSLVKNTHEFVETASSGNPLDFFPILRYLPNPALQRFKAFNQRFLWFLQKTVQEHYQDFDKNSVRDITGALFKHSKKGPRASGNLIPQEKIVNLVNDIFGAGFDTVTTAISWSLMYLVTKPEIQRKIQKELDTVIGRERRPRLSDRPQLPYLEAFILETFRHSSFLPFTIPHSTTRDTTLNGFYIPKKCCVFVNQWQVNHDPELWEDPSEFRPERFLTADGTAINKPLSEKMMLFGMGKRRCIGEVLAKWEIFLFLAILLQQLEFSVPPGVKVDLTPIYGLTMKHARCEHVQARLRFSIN
How it was run: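 20nM CYP1A2 with 100uM Luciferin-ME (at Km) in 100mM KPO4; compound preincubated 10 min, NADPH regeneration added, 60 min at room temperature. Luciferin quantified by luminescence after detection reagent; normalized to 57 uM furafylline.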

[3] = NFAT Signaling Pathway (AID 444); conditions: Jurkat NFAT-bla M1, carbachol, beta-lactamase ratio, 5 h;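 further: carbachol stimulus at about its EC50 of 1 µM final; on the % scale 0 is the no-effect control and ±100 the full control effect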
How it was run: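 Jurkat cells carrying an NFAT-driven β-lactamase reporter and co-transfected muscarinic M1 receptor were treated with compound plus carbachol (1 uM final, an EC50 level) for 5 h at 37 °C. CCF4 loading followed for 1 h at RT; 460/530 nm ratio gave %activity.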

[4] = Stat Signaling Pathway (AID 446); conditions: ME-180 SIE beta-lactamase reporter, IL-6 stimulated, 5 h;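 further: ME-180 cervical cancer cells given 40 pM IL-6 alongside compound; SIE-controlled beta-lactamase reporter measured as 460/530 nm FRET emission ratio; on the % scale 0 is the no-effect control and ±100 the full control effect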
How it was run: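 Screening format detects activators and inhibitors alike: ME-180 SIE-bla cells stimulated at 40 pM IL-6 for 5 hrs with compound, then dual-emission beta-lactamase read at 405 nm excitation.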

[5] = target: Glucocorticoid receptor (Homo sapiens) (UniProt P04150); experiment: GR-GFP Redistribution (AID 450;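 active means compounds whose dose series gives a full or clear partial fitted curve of increased nuclear translocation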; further: potency means the concentration at half of the fitted maximal effect); conditions: U2OS GR-GFP nuclear translocation, laser cytometry, 2 h
Chain of Glucocorticoid receptor (Homo sapiens) (P04150 whole entry, looked up, the tested form may be a part): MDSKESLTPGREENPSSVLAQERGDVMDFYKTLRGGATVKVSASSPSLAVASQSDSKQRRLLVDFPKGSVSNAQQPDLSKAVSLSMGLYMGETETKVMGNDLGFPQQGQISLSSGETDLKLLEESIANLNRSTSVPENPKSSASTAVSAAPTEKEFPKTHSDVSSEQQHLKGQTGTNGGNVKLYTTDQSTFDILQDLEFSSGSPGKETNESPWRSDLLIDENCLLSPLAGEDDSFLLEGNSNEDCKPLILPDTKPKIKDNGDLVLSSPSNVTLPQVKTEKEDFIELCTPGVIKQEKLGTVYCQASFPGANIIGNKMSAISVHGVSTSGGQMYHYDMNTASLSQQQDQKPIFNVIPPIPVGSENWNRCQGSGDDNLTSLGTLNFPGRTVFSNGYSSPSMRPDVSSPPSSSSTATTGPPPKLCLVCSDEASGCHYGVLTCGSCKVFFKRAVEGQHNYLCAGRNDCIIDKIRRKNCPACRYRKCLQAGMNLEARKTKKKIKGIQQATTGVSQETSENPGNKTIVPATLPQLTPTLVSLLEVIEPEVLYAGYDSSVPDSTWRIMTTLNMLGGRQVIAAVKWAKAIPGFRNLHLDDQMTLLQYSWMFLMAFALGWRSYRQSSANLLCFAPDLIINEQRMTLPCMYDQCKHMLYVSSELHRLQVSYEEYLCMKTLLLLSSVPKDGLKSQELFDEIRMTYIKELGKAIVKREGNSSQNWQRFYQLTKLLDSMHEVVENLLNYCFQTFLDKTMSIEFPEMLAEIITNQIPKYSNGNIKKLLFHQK

[6] = target: Glucocorticoid receptor (Homo sapiens) (UniProt P04150); experiment: GR-EFC Redistribution (AID 451; calls by dose curve; further: potency means the concentration at half of the fitted maximal effect); conditions: CHO-K1 GR-EFC translocation, beta-gal luminescence, 2 h
How it was run: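 CHO-K1 cells stably expressing nuclear-localized β-gal enzyme acceptor and GR fused C-terminally to the enzyme donor fragment; ligand-driven nuclear translocation restores β-gal by complementation. Compounds titrated up to 46 uM final, 2 h at 37 °C; luminescence read.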

[7] = target: Mitogen-activated protein kinase 10 (Mus musculus) (UniProt Q61831); experiment: JNK3 AlphaScreen Assay (AID 530); conditions: JNK3 lysate, c-Jun phosphorylation; series mostly up to 25.6 µM;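 further: kinase came from lysate of stimulated human HepG2 cells; signal reports phosphorylation of biotinylated GST-cJun 1-79 at Ser73 with 10 µM ATP; on the % scale 0 is the no-effect control and ±100 the full control effect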
How it was run: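 Inhibitors reduce antibody binding to phosphorylated biotin-cJun, lowering AlphaScreen luminescence. Lysates from HepG2 cells pre-activated by IL-1beta plus TNF-alpha supplied JNK3; compounds were titrated.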

[8] = Cell Viability - BJ (AID 421; calls by dose curve;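 further: potency means the concentration at half of the fitted maximal effect; cells exposed to compound for 40 hours at 37 °C before readout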); conditions: BJ fibroblast viability, qHTS
How it was run: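 Cytotoxicity in human BJ foreskin fibroblasts is scored as loss of cellular ATP after a 40-hour exposure, measured by luciferase luminescence. Controls are DMSO and 100 uM tamoxifen.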

[9] = Cell Viability - Jurkat (AID 426;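 active means dose-dependent loss of cell ATP signal giving a full or clear fitted curve, ranked by lower potency value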; further: potency means the concentration at half of the fitted maximal effect); conditions: qHTS
How it was run: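 Jurkat (Clone E6-1) cells, 5000/well in complete medium, exposed to compounds for 40 hr at 37C; intracellular ATP measured by CellTiter-Glo luminescence after 20 min at room temperature. AC50 from Hill fits.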

[10] = Cell Viability - HepG2 (AID 433; calls by dose curve;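 further: potency means the concentration at half of the fitted maximal effect; potency for ATP loss meaning cytotoxicity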); conditions: qHTS
How it was run: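 Cytotoxicity read as ATP loss (CellTiter-Glo luminescence) after 40 hr compound exposure of HepG2, 1500 cells/well, 37 °C. AC50 by Hill equation; 0% set by DMSO, 100% inhibition by 100 uM tamoxifen.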

[11] = Cell Viability - N2a (AID 540; active means well fitted curve in the direction sought with a large enough effect; an effect the other way counts as inactive or inconclusive; further: potency means the concentration at half of the fitted maximal effect; nearly all actives have a fitted effect of over 45% in size); conditions: N2a mouse neuroblastoma cell viability; activity change, negative = cytotoxicity: at 92.2 µM (top of the series)
How it was run: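 Mouse neuroblastoma N2a cells, 1500/well, exposed to compounds 40 h at 37 °C in complete medium. Viability measured as cellular ATP by CellTiter-Glo luminescence; AC50 from Hill fits of concentration-response.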

[12] = Cell Viability - NIH 3T3 (AID 541; active means well fitted curve in the direction sought with a large enough effect; an effect the other way counts as inactive or inconclusive;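 further: plate controls were DMSO alone for no effect and tamoxifen positive control for full effect; nearly all actives have a fitted effect of over 25% in size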); conditions: NIH 3T3 cell viability, qHTS; activity change, negative = cytotoxicity: at 92.2 µM (top of the series)
How it was run: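 Mouse NIH 3T3 fibroblasts, 1000 cells/well, rested 5 hr at 37 °C, then exposed to compound for 40 hr at 37 °C in complete medium. Viability read as intracellular ATP by CellTiter-Glo luminescence; AC50 from Hill-equation fits of concentration-response data.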

[13] = Cell Viability - HUV-EC-C (AID 542; active means well fitted curve in the direction sought with a large enough effect; an effect the other way counts as inactive or inconclusive; further: potency means the concentration at half of the fitted maximal effect; nearly all actives have a fitted effect of over 35% in size); conditions: HUV-EC-C endothelial cell viability, qHTS; series mostly up to 92.2 µM
How it was run: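 HUV-EC-C human vascular endothelial cells, 1000/well, exposed to compound for 40 hr at 37 °C in complete medium. Intracellular ATP was read by CellTiter-Glo luminescence. AC50 came from Hill-equation fits of concentration-response data.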

[14] = Cell Viability - H-4-II-E (AID 543; active means well fitted curve in the direction sought with a large enough effect; an effect the other way counts as inactive or inconclusive; further: on the % scale 0 is the no-effect control and ±100 the full control effect; nearly all actives have a fitted effect of over 35% in size); conditions: H-4-II-E rat hepatoma viability; series mostly up to 92.2 µM
How it was run: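 Rat hepatoma H-4-II-E cells, 1500 per well, treated 40 h at 37 °C in complete medium. Cellular ATP read by CellTiter-Glo luminescence; AC50 from Hill fits of concentration-response.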

[15] = Cell Viability - Renal Proximal Tubule (AID 545; active means well fitted curve in the direction sought with a large enough effect; an effect the other way counts as inactive or inconclusive;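 further: 0% = DMSO only and -100% = 100 µM tamoxifen; nearly all actives have a fitted effect of over 40% in size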); conditions: renal proximal tubule cells viability, primary cells of rat origin; activity change, negative = cytotoxicity: at 91.7 µM (top of the series)
How it was run: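 Viability taken as intracellular ATP (CellTiter-Glo luminescence) after 40 hr, 37 °C compound treatment of primary proximal tubule cells from rat kidney, 1000 cells/well; Hill-equation fits of qHTS concentration-response data gave AC50.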

[16] = Cell Viability - Mesenchymal (AID 546; active means well fitted curve in the direction sought with a large enough effect; an effect the other way counts as inactive or inconclusive;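 further: cells exposed to compound for 40 hours before reading; 0% = DMSO only and -100% = 100 µM tamoxifen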); conditions: mesenchymal cells viability, qHTS; activity change, negative = cytotoxicity: at 91.7 µM (top of the series)
How it was run: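 Normal human renal glomerulus-derived kidney mesenchymal cells, 1000 per well in complete medium, were treated with compounds for 40 hr at 37 °C. Viability was read as intracellular ATP by CellTiter-Glo luminescence; AC50 values came from Hill-equation fits of qHTS concentration-response data.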

**Q.** Which activity change, negative = inhibition ([1]; at 17.2 µM (top of the series)) does the source give for `NCCc1ccn[nH]1` here?
**A.** 2.73%

**Q.** What about the Potency [2] of the same compound?
**A.** inactive

**Q.** What about the activity change, negative = inhibition ([3]; at 17.2 µM (top of the series)) of the same compound?
**A.** -6.22%

**Q.** What about the activity, negative = inhibition ([4]; at 17.2 µM (top of the series)) of the same compound?
**A.** 4.55%

**Q.** And the Potency [5]?
**A.** > 20.6 µM

**Q.** What about the Potency [6] of the same compound?
**A.** > 20.6 µM

**Q.** What about the outcome [7] of the same compound?
**A.** inactive

**Q.** Which activity change, negative = inhibition ([1]; at 17.2 µM (top of the series)) does the source give for `CCC(NC(C)C)C(O)c1ccc(O)c(O)c1` (centres undefined) here?
**A.** -6.11%

**Q.** And the activity change, negative = inhibition ([3]; at 17.2 µM (top of the series))?
**A.** 3%

**Q.** And the activity, negative = inhibition ([4]; at 17.2 µM (top of the series))?
**A.** 1.25%

**Q.** What does the source list for `CN1CCN(CCCN2c3ccccc3Sc3ccc(S(=O)(=O)N(C)C)cc32)CC1`?
**A.** activity change, negative = inhibition ([1]; at 17.2 µM (top of the series)): 16.8%; Potency [2]: 12.6 µM (active); activity, negative = inhibition ([4]; at 17.2 µM (top of the series)): 5.77%; Potency [5]: > 20.6 µM; Potency [6]: > 20.6 µM; outcome [7]: inactive

**Q.** For `CCN1CCN(c2cc3c(cc2F)c(=O)c(C(=O)O)cn3C2CC2)CC1`, which activity change, negative = inhibition ([1]; at 17.2 µM (top of the series)) is on record?
**A.** 4.63%

**Q.** And the activity change, negative = inhibition ([3]; at 17.2 µM (top of the series))?
**A.** 3.59%

**Q.** What about the activity, negative = inhibition ([4]; at 17.2 µM (top of the series)) of the same compound?
**A.** 20.5%

**Q.** And the Potency [5]?
**A.** > 20.6 µM

**Q.** For `CCCC(=O)Nc1ccc(OCC(O)CNC(C)C)c(C(C)=O)c1` (centres undefined), which activity change, negative = inhibition ([1]; at 17.2 µM (top of the series)) is on record?
**A.** 0.101%

**Q.** What about the activity change, negative = inhibition ([3]; at 17.2 µM (top of the series)) of the same compound?
**A.** -15.3%

**Q.** And the activity, negative = inhibition ([4]; at 17.2 µM (top of the series))?
**A.** 7.52%

**Q.** What about the Potency [5] of the same compound?
**A.** > 20.6 µM

**Q.** Which results are given for `O=C1c2ccccc2C(=O)C1c1ccccc1`?
**A.** activity change, negative = inhibition ([1]; at 17.2 µM (top of the series)): -0.252%; activity change, negative = inhibition ([3]; at 17.2 µM (top of the series)): -11.7%; activity, negative = inhibition ([4]; at 17.2 µM (top of the series)): 3.06%; Potency [5]: > 20.6 µM; Potency [6]: > 20.6 µM; outcome [7]: inactive

**Q.** What does the source list for `CN1CCC[C@@H]1c1cccnc1`?
**A.** activity change, negative = inhibition ([1]; at 38 µM (top of the series)): 12.2%; activity change, negative = inhibition ([3]; at 38 µM (top of the series)): -1.61%; activity, negative = inhibition ([4]; at 38 µM (top of the series)): -4.46%

**Q.** For `CC(=O)OCC(=O)[C@@]1(OC(C)=O)[C@@H](C)C[C@H]2[C@@H]3C[C@H](F)C4=CC(=O)C=C[C@]4(C)[C@@]3(F)[C@@H](O)C[C@@]21C`, which activity change, negative = inhibition ([1]; at 17.2 µM (top of the series)) is on record?
**A.** -3.12%

**Q.** And the activity change, negative = inhibition ([3]; at 17.2 µM (top of the series))?
**A.** 17.4%

**Q.** And the activity, negative = inhibition ([4]; at 17.2 µM (top of the series))?
**A.** 0.432%

**Q.** And the Potency [5]?
**A.** 0.000878 µM (active)

**Q.** Which results are given for `CN1CCN(C(c2ccccc2)c2ccccc2)CC1`?
**A.** activity change, negative = inhibition ([1]; at 17.2 µM (top of the series)): 4.01%; Potency [2]: inactive; activity, negative = inhibition ([4]; at 17.2 µM (top of the series)): 3.06%; Potency [5]: > 20.6 µM; Potency [6]: > 20.6 µM; outcome [7]: inactive

**Q.** What does the source list for `C[C@@H]1C[C@H]2[C@@H]3CCC4=CC(=O)C=C[C@]4(C)[C@@]3(F)[C@@H](O)C[C@]2(C)[C@H]1C(=O)CO`?
**A.** activity change, negative = inhibition ([1]; at 17.2 µM (top of the series)): 0.15%; activity change, negative = inhibition ([3]; at 17.2 µM (top of the series)): -16.3%; activity, negative = inhibition ([4]; at 17.2 µM (top of the series)): 1.17%; Potency [5]: > 20.6 µM

**Q.** What does the source list for `CC(C)(C)CC(C)(C)c1ccc(OCCOCC[N+](C)(C)Cc2ccccc2)cc1`?
**A.** activity change, negative = inhibition ([1]; at 17.2 µM (top of the series)): -12.6%; Potency [8]: 52.9 µM (active); Potency [9]: 26.8 µM (active); Potency [10]: 57.8 µM (active); activity, negative = inhibition ([4]; at 17.2 µM (top of the series)): -2.12%; outcome [7]: inactive; Potency [11]: 5.01 µM (active); activity change, negative = cytotoxicity [12]: -129% (active); Potency [13]: 50.1 µM (active); Potency [14]: inactive; activity change, negative = cytotoxicity [15]: -90% (active); activity change, negative = cytotoxicity [16]: -104% (active)
